Screening results: PubChem BioAssay, National Center for Advancing Translational Sciences (NCATS)
Hits are enriched below; roughly 10% of the tested compounds scored in any of these assays.
KB-3-1 cytotox: kills parental KB-3-1 adenocarcinoma cells. 400,000 tested, 1.4% active. AID 1347075. KB-3-1 viability, CellTiter-Glo ATP luminescence, 72 h. Potency, µM (series often up to 46.1 µM), hits mostly cytotoxic; also: % is scaled to controls: 0 for no effect and ±100 for the full control effect; nearly all actives have a fitted effect of over 60% in size
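Parental KB-3-1 adenocarcinoma cells in phenol-red-free DMEM with 10% FBS were pin-treated with compounds at several concentrations, incubated 72 h at 37 °C, and viability read by CellTiter-Glo luminescence; concentration-effect curves were fitted after normalization.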
SW480 rereplic: inducers of DNA re-replication in SW480 colon cancer cells | SW480 DNA re-replication, Hoechst DNA content imaging, 48 h | 340,000 tested, 1.8% active | AID 624297 | Potency, µM (highest dose often 46.1 µM), without a hit: at the top dose re-replication activation, most hits filed as activators; also: % of control where 0% means no effect; nearly all actives have a fitted effect of over 55% in size
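Quantitative HTS format with DMSO vehicle controls; 48 hr drug incubation at 37 C, then 40 min Hoechst staining and scanning imager measurement at 405 nm excitation.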
RORgamma inh: blocks mouse ROR gamma transcriptional activity. 310,000 tested, 5.4% active. Potency, µM (titrated, usually from 53.6 µM), for the others: at the highest dose activity change, negative = inhibition, usual class: inhibitors. P51450. Drosophila S2 Gal4-RORgamma UAS-luciferase reporter, 20 h; also: % is scaled to controls: 0 for no effect and ±100 for the full control effect; nearly all actives have a fitted effect of over 60% in size
Target sequence (P51450 whole entry, looked up, the tested form may be a part): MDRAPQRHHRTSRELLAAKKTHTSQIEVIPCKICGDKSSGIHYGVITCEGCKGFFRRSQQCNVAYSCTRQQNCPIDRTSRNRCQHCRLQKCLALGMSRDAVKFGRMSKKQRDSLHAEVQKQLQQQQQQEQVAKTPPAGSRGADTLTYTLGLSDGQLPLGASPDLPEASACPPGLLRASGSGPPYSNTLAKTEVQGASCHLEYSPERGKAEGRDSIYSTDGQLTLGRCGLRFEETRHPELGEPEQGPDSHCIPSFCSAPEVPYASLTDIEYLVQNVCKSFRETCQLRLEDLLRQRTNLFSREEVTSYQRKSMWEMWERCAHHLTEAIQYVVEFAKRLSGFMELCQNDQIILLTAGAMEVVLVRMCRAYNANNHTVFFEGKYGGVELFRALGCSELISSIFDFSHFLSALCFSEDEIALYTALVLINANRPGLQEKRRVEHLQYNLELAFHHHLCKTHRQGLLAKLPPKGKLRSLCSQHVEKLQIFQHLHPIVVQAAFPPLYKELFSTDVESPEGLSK
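Using a luciferase readout, inhibitors were identified by reduced reporter activity in Drosophila cells coexpressing a copper-inducible Gal4–ROR gamma fusion and UAS-driven Photinus luciferase, incubated 20 hr after 700 uM copper sulfate.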
Gal4-VP16 FLuc: inhibits Gal4-VP16 luciferase reporter, ROR gamma counter-screen | Drosophila S2 Gal4-VP16 UAS-luciferase, luminescence, 20 h | Potency, µM (doses to about 53.6 µM), for the others: at the top dose activity, negative = inhibition, hits mostly inhibitors | 310,000 tested, 3.5% active;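 also: Gal4-VP16 expression switched on by copper sulfate through the metallothionein promoter; % is scaled to controls: 0 for no effect and ±100 for the full control effect; nearly all actives have a fitted effect of over 50% in size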
MCF10A rereplic: inducers of DNA re-replication in MCF 10A breast cells; MCF 10A DNA re-replication, Hoechst nuclear intensity, 48 h; Potency, µM (top dose mostly 46.1 µM), for inactives: top-dose activity, positive = re-replication, hits mostly activators; 350,000 tested, 2.9% active; also: % of control where 0% means no effect; nearly all actives have a fitted effect of over 50% in size
KB-V1 cytotox: KB-V1 MDR subline cytotoxicity; Potency, µM (highest dose often 46.1 µM), hits mostly cytotoxic; AID 1347076; KB-V1 MDR cells viability, CellTiter-Glo, 72 h; 400,000 tested, 3.4% active; also: % is scaled to controls: 0 for no effect and ±100 for the full control effect; nearly all actives have a fitted effect of over 60% in size
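KB-V1 MDR subline cells in DMEM (phenol-red free, 10% FBS) exposed to compounds in qHTS concentration series for 72 h at 37 degrees C. Viability read by CellTiter-Glo luminescence; concentration-effect curves fitted after normalization and correction.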
Starred values were filed as active, the others as inactive; i = inactive; ? = inconclusive; nt = no result shown; [ ] = remark or other dose. Calls follow the shape of the dose curve; as a rule, active = well fitted curve in the direction sought with a large enough effect; inconclusive = small, poorly fitted or top-dose-only effect, or another doubt; inactive = no such curve, though single readings can be large; an effect the other way counts as inactive or inconclusive. Potency is read from the fitted curve at half-maximal effect.

SMILES | KB-3-1 cytotox | SW480 rereplic | RORgamma inh | Gal4-VP16 FLuc | MCF10A rereplic | KB-V1 cytotox
CC1(C)CC(=O)C2=C(C1)NC(Nc1nc3ccccc3o1)=NC2c1ccccc1 (stereo not given) | i | nt | nt | nt | nt | i
CCc1nnc(NC(=O)C2CCCN(c3nc(C)cc(C)n3)C2)s1 (stereo not given) | i | 0.9% | 6.9% | 4.1% | 1.4% | 9.2µM*
COc1ccccc1NC(=O)c1nc(SCc2ccccc2F)ncc1Cl | i | nt | nt | nt | nt | i
COc1ccc(Cn2c(=S)[nH]c3ccsc3c2=O)cc1 | i | -24.9% | 1.41µM* | 2.24µM* | 29.2% | i
CC(=O)NC(c1ccccc1)c1c(O)ccc2ccccc12 (stereo not given) | i | 5.9% | 6.1% | -2.6% | 2.7% | i
COc1ccc(/C=N/Nc2ncnc(Cl)c2N)cc1OC | i | -34.5% | ? | ? | ? | ?
CCCCCCSc1ccc(-c2nc3ccc(C)cn3c2NCc2ccccc2)cc1OC | ? | ? | nt | nt | 83.7% | ?
Cc1ccc(C)c(-c2nnc(NC(=O)c3ccco3)o2)c1 | ? | ? | nt | nt | 7.5% | ?
Cc1cc(C)n(CCc2nc(-c3ccc(C(C)(C)C)cc3)cs2)n1 | i | 13.8% | ? | ? | ? | 16.4µM*
CCOC(=O)c1sc(NC(=S)NC(=O)CC(C)C)cc1C | i | -3.1% | 5.62µM* | ? | 2.9% | i
CCS(=O)(=O)Nc1ccc(-c2cc(-c3ccccc3)c3cc(C)ccc3n2)cc1 | i | ? | ? | -3.7% | 14.6µM* | i
COc1ccc(Nc2nc(N)nc(CN3CCC(Cc4ccccc4)CC3)n2)cc1 | i | 4.1% | 11.2µM* | ? | 1.0% | i
Cc1ccc(NC(=O)c2ccc(F)c(S(=O)(=O)N3CCOCC3)c2)cc1F | i | 2.0% | ? | -8.7% | 2.5% | 3.66µM*
COc1ccccc1C(=O)Nc1ccc(C(=O)/C=C/c2cccs2)cc1 | i | ? | -34.8% | -25.0% | ? | 23.1µM*
CSc1nc2sc3c(c2c(=O)n1-c1ccc(F)c(Cl)c1)CCN(C(C)=O)C3 | i | nt | nt | nt | nt | i
CCOCCCNc1ncnc2onc(C)c12 | i | nt | nt | nt | nt | i
Cc1ccc(/C=N/NC(=O)Nc2ccccc2)o1 | i | -3.6% | 1.1% | ? | 0.2% | i
O=[N+]([O-])c1ccc(N=Nc2c(O)[nH]c3ccc(F)cc23)cc1 | ? | ? | -7.8% | -20.4% | 7.31µM* | ?
Cc1ccc(O)c(C(=O)/C=C/c2ccc3c(c2)OCCCO3)c1 | i | ? | 0.0% | 1.8% | 13µM* | i
COc1cccc(COC(=O)c2ccc(-c3nnn(Cc4cccc(OC)c4)n3)cc2)c1 | i | nt | nt | nt | nt | i
Cc1cc(C(=O)CN2CCN(CC(=O)Nc3cccc(F)c3)CC2)c(C)n1C1CC1 | i | -1.8% | nt | nt | -6.2% | 10.3µM*
Cc1ccc(-n2nc3c(=O)n(C(C)C(=O)NCc4ccc(Cl)cc4)nc(C)c3c2C)cc1 (stereo not given) | 8.2µM* | -1.2% | 5.5% | -0.6% | 0.1% | i
O=C1C2CC=CCC2C(=O)N1c1ccc(Cc2ccncc2)cc1 (stereo not given) | ? | -8.1% | 16.2% | ? | ? | 16.4µM*
O=C(Nc1cccc(F)c1)c1ccc(S(=O)(=O)NCC2CCCO2)cc1 (stereo not given) | i | 20.1% | ? | -15.7% | 4.9% | 16.4µM*
CC(O)(c1cccnc1)c1nc(-c2cccc(C(F)(F)F)c2)cs1 (stereo not given) | i | nt | nt | nt | nt | i
COc1cc(NC(=O)Cc2c(C(=O)O)c(C)cn2C)cc(OC)c1 | i | nt | nt | nt | nt | ?
